The values that follow come from PubChem BioAssay (Tox21).

Records with an inconclusive call do not appear. Active and inactive are the calls of the source. The call rests on the fitted dose curve; in most records, active means well fitted curve in the direction sought with a large enough effect in the repeat runs; inconclusive means weak or mixed curves; inactive means no such curve, though single readings can be large; an effect the other way counts as inactive or inconclusive. Where a SMILES comes first, the peptide text is derived from it. [ ]: non-standard residue; d: D form. pGlu = O=C1CC[C@@H](C(=O)O)N1

The target in assay [1] is Cytochrome P450 2C9 (Homo sapiens) (UniProt P11712). The assay can be described thus: Cytochrome P450 Family 2 Subfamily C Member 9 (CYP2C9) small molecule antagonists: luciferase reporter qHTS assay (AID 1671198). Further: potency means the concentration at half of the fitted maximal effect. The method, boiled down: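 Enzyme-substrate mix preincubated with compound 10 min at room temperature; reaction started with NADPH regeneration solution, 1 h 37C. Luminescent luciferin product read after 20 min detection reagent.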
For orientation: Reporter assays use an easily measured gene product as a stand-in for the process of interest.

For assay [2], the target named is Cytochrome P450 1A2 (Homo sapiens) (UniProt P05177). The assay can be described thus: Cytochrome P450 Family 1 Subfamily A Member 2 (CYP1A2) small molecule antagonists: luciferase reporter qHTS assay (AID 1671199). Further: potency means the concentration at half of the fitted maximal effect. The gist of the method:
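Compounds were incubated with CYP1A2 and a luminogenic proluciferin substrate for 10 min at room temperature before the reaction was started with NADPH regeneration solution. After 1 h, detection reagent was added and light output, proportional to CYP activity, was recorded.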

Assay [3] deals with Voltage-gated inwardly rectifying potassium channel KCNH2 (Homo sapiens) (UniProt Q12809). The assay can be described thus: Human Ether-a-go-go-Related Gene (hERG) channel small molecule antagonists: fluorescence cell-based qHTS assay (AID 1671200).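 Further: hERG-expressing U2OS cells given a thallium stimulus after FluxOR II dye loading; series mostly up to about 77 µM.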 The gist of the method:
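Thallium served as the potassium surrogate; its influx into dye-loaded U2OS cells carrying the channel was measured by fluorescence over 2 min.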
A general note: Block of hERG is tested as a sign of cardiac risk.

Assay [4] addresses Cytochrome P450 3A4 (Homo sapiens) (UniProt P08684). The assay can be described thus: Cytochrome P450 Family 3 Subfamily A Member 4 (CYP3A4) small molecule antagonists: luciferase reporter qHTS assay (AID 1671201). Further: potency means the concentration at half of the fitted maximal effect. The gist of the method:
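Relative luminescence units after 20 min with luciferin detection reagent served as read-out. Beforehand, CYP3A4 turned over a proluciferin substrate for 1 h at room temperature with NADPH regeneration, following 10 min compound preincubation.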
Further: nearly all actives have a fitted effect of over 50% in size.

Chain of Cytochrome P450 2C9 (Homo sapiens) (P11712 whole entry, looked up): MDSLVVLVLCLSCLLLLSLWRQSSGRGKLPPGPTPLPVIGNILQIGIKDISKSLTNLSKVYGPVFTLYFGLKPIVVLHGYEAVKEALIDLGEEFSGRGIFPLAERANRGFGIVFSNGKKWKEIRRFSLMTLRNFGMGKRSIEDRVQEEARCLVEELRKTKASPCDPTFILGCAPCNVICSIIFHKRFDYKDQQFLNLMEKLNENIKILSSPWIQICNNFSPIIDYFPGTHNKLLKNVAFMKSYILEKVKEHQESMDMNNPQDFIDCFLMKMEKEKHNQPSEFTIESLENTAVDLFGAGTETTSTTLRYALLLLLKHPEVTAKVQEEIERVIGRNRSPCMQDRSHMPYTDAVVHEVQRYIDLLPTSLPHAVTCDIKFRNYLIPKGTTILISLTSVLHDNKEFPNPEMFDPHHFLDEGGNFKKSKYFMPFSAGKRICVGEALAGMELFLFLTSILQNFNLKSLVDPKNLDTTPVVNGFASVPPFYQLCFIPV
Chain of Voltage-gated inwardly rectifying potassium channel KCNH2 (Homo sapiens) (Q12809 whole entry, looked up): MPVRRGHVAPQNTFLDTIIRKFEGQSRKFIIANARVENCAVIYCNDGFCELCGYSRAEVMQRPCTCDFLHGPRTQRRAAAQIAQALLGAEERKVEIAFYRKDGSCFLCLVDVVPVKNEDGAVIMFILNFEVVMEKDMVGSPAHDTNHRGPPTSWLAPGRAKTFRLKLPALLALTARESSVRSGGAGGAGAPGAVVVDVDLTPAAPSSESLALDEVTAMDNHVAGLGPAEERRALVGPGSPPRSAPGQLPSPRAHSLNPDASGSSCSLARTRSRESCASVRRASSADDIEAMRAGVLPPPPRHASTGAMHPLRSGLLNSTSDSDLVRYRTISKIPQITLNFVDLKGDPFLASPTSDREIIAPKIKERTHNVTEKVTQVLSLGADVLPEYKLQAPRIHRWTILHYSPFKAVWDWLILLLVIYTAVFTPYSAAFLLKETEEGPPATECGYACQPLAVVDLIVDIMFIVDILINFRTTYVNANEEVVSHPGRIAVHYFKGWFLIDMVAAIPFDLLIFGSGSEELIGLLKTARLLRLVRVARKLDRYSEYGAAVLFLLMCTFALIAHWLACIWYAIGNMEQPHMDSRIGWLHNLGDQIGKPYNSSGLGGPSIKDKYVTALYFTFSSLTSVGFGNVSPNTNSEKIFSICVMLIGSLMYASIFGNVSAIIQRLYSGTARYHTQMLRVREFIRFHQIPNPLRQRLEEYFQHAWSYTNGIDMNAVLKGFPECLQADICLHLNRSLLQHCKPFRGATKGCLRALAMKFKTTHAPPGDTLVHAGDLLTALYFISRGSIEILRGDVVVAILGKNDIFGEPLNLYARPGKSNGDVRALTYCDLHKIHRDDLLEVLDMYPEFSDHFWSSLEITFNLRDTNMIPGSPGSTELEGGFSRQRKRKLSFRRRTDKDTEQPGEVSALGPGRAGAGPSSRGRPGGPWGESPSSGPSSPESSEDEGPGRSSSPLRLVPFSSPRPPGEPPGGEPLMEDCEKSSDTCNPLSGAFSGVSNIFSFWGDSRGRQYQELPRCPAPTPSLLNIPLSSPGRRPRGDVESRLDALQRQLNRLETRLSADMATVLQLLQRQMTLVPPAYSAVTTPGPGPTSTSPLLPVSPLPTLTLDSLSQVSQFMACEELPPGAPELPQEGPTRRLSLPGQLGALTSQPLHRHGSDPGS
Chain of Cytochrome P450 3A4 (Homo sapiens) (P08684 whole entry, looked up): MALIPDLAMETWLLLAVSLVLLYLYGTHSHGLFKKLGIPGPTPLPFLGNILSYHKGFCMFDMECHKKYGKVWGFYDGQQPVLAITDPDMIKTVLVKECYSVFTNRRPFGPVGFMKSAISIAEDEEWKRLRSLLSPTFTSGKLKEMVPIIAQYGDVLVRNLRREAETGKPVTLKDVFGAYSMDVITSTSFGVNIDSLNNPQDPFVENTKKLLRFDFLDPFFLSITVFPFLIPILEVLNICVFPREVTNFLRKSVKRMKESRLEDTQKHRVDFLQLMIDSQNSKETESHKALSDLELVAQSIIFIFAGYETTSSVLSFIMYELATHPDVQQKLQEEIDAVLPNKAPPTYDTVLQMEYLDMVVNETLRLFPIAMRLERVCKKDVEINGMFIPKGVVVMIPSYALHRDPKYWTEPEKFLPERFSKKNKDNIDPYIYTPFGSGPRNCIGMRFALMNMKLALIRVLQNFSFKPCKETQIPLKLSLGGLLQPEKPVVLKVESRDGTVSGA
Chain of Cytochrome P450 1A2 (Homo sapiens) (P05177 whole entry, looked up): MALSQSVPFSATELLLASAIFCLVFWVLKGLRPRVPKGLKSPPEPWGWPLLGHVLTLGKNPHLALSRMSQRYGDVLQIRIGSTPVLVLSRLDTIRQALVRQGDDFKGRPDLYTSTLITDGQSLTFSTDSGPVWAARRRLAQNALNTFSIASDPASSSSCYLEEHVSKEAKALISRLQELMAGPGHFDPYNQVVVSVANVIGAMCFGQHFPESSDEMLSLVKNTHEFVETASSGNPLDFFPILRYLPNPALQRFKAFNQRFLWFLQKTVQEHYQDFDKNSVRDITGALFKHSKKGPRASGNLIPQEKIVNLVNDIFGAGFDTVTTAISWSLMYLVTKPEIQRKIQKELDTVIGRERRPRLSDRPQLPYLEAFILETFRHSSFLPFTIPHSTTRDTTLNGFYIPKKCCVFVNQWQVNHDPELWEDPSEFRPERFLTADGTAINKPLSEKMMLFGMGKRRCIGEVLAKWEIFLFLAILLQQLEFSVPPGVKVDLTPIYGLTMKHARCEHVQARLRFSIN

In the case of `COc1cccc(OC)c1C(=O)N[C@@H]1C(=O)N2[C@@H]1SC(C)(C)[C@@H]2C(=O)O`, the Potency result in assay [1], in assay [2], in assay [3] and in assay [4] was “inactive” each time.

For the molecule `CN(C)C(=O)Oc1cccc([N+](C)(C)C)c1`, the Potency result in assay [1], in assay [2], in assay [3] and in assay [4] was “inactive” in each case.

In the case of `CCCCCCCCCCCCCCCCCCO`, the Potency entry in assay [1], in assay [2], in assay [3] and in assay [4] was “inactive” in each case.

As for `CC[N+](CC)(CC)CCOc1cccc(OCC[N+](CC)(CC)CC)c1OCC[N+](CC)(CC)CC`, the Potency result in assay [1], in assay [2], in assay [3] and in assay [4] was “inactive” throughout.

Take `O=C(O)c1cc(C(=O)O)cc(C(=O)O)c1`: the Potency result in assay [1], in assay [2], in assay [3] and in assay [4] was “inactive” throughout.

In the case of `CCN(Cc1ccccc1)c1ccccc1`, the Potency in assay [1] and in assay [2] was 35.1 µM (active) throughout. For the same molecule, the Potency result in assay [3] and in assay [4] was “inactive” throughout.

Consider `C=C(C)C(=O)OCC(O)CO` (stereo unspecified), for which the Potency result in assay [1], in assay [2], in assay [3] and in assay [4] was “inactive” throughout.

As for `C=C(C)C(=O)OCCOCCOCCOCCOC(=O)C(=C)C`, in assay [1], the Potency was 63.3 µM (active). The Potency entry in assay [3] was “inactive”.

As to `Cc1onc(-c2c(Cl)cccc2Cl)c1C(=O)Cl`, the Potency in assay [1] was 17.4 µM (active). In assay [3], the Potency entry was “inactive”.

As for `CCCCCCC#CC(=O)OC`, the Potency entry in assay [1] and in assay [3] was “inactive” in each case.

As to `COc1cc(-c2ccc(=O)[nH]n2)ccc1OC(F)F`, the Potency entry in assay [1] and in assay [3] was “inactive” in each case.

For `C=CCCCCCCCCC(=O)OCC`, the Potency entry in assay [1], in assay [3] and in assay [4] was “inactive” in each case.

Regarding `[K+]`, the Potency entry in assay [1] and in assay [3] was “inactive” in each case.

Take `CO[Si](C)(OC)c1ccccc1`: the results for the Potency in assay [1] and in assay [4] were 35.6 µM (active) and 25.2 µM (active), respectively. Moreover, in assay [3], the Potency result was “inactive”.

`CCCCOC(=O)CCC(C)=O`: the Potency result in assay [1], in assay [3] and in assay [4] was “inactive” throughout.

Consider `C=CC(C)(CCC=C(C)C)OC(=O)CC` (stereo unspecified), for which the Potency in assay [1] is 31.7 µM (active); in assay [4], 28.3 µM (active). Moreover, in assay [3], the Potency entry is “inactive”.

As to `c1ccc2sc(SN3CCOCC3)nc2c1`, in assay [1], the Potency is 17.4 µM (active). The Potency result in assay [3] was “inactive”.

Turning to `[O-][n+]1cccc(CO)c1`, the Potency entry in assay [1], in assay [3] and in assay [4] was “inactive” in each case.

On to `C[N+]1(C)CCCC(OC(=O)C(O)(c2ccccc2)c2ccccc2)C1` (stereo unspecified), for which the Potency result in assay [1], in assay [3] and in assay [4] was “inactive” in each case.

Consider `CCO[Si](OCC)(OCC)c1ccccc1`, for which the Potency entry in assay [1] and in assay [3] was “inactive” in each case.

As to `COCCOCC(OC)OC`, the Potency result in assay [1] and in assay [3] was “inactive” throughout.

Turning to `NC(=O)NC1N=C([O][Al])NC1=O` (stereo unspecified), the Potency result in assay [1] and in assay [3] was “inactive” in each case.

As for `CCOC(=O)COC(=O)c1ccccc1C(=O)OCC`, the Potency in assay [1] was 31.7 µM (active). Further, the Potency result in assay [3] and in assay [4] was “inactive” each time.

On to `CN(C)CCCN(C)CCCN(C)C`, for which the Potency result in assay [1] and in assay [3] was “inactive” throughout.

`C=CCOCC(O)CO` (stereo unspecified): the Potency entry in assay [1], in assay [3] and in assay [4] was “inactive” in each case.

For the molecule `Cc1ccc(C(=O)Nc2ccc(S(=O)(=O)O)c3cc(S(=O)(=O)O)cc(S(=O)(=O)O)c23)cc1NC(=O)c1cccc(NC(=O)Nc2cccc(C(=O)Nc3cc(C(=O)Nc4ccc(S(=O)(=O)O)c5cc(S(=O)(=O)O)cc(S(=O)(=O)O)c45)ccc3C)c2)c1`, the Potency entry in assay [1], in assay [3] and in assay [4] was “inactive” throughout.

Take `CCCn1cc[n+](C)c1C`: the Potency result in assay [1] and in assay [3] was “inactive” throughout.

On to `C[N+]12CCC(CC1)C(OC(=O)C(O)(c1ccccc1)c1ccccc1)C2` (stereo unspecified), for which the Potency entry in assay [1] and in assay [3] was “inactive” each time.

On to `O=C(O)CC(C(=O)O)S(=O)(=O)O` (stereo unspecified), for which the Potency result in assay [1], in assay [3] and in assay [4] was “inactive” throughout.

As for `CCCCCCCCCCCCSC`, the Potency result in assay [1], in assay [3] and in assay [4] was “inactive” in each case.

Take `CCOC(=O)CCC(=O)OCC`: the Potency in assay [1] was 35.6 µM (active). Moreover, the Potency result in assay [3] and in assay [4] was “inactive” throughout.

For the molecule `COc1c(N2CCNC(C)C2)c(F)cc2c(=O)c(C(=O)O)cn(C3CC3)c12` (stereo unspecified), the Potency entry in assay [1] and in assay [3] was “inactive” in each case.

`C=C(C)C(=O)OCC1CCCO1` (stereo unspecified): the Potency result in assay [1], in assay [3] and in assay [4] was “inactive” in each case.

For `O=CN(CCO)CCO`, the Potency result in assay [1], in assay [3] and in assay [4] was “inactive” each time.

In the case of `CCOCC(C)O` (stereo unspecified), the Potency entry in assay [1], in assay [3] and in assay [4] was “inactive” in each case.

As for `Clc1cc(Cl)cc(Cl)c1`, the Potency result in assay [1], in assay [3] and in assay [4] was “inactive” in each case.

On to `O=[N+]([O-])c1ccc(/C=N\O)o1`, for which the Potency result in assay [1] and in assay [3] was “inactive” in each case.

For `CC(=O)N[C@H]1[C@H]([C@H](O)[C@H](O)CO)OC(C(=O)O)=C[C@@H]1N=C(N)N`, the Potency result in assay [1] and in assay [3] was “inactive” throughout.

Regarding `COc1ccc2cc1Oc1cc3c(cc1OC)CC[N+](C)(C)[C@H]3Cc1ccc(cc1)Oc1c(OC)c(OC)cc3c1[C@@H](C2)[N+](C)(C)CC3`, the Potency result in assay [1] and in assay [3] was “inactive” each time.

With `CCCCN(CCC(=O)OCC)C(C)=O`, the Potency entry in assay [1], in assay [3] and in assay [4] was “inactive” each time.

As to `Nc1ccn([C@@H]2O[C@H](CO)[C@@H](O)C2O)c(=O)n1` (stereo partly specified), the Potency entry in assay [1], in assay [3] and in assay [4] was “inactive” each time.

Take `O=C(c1ccccc1)C1(O)CCCCC1`: the Potency in assay [1] is 35.6 µM (active). Also, the Potency entry in assay [3] and in assay [4] was “inactive” in each case.

On to `CC(=O)Oc1cccc(C)c1`, for which the Potency result in assay [1], in assay [3] and in assay [4] was “inactive” in each case.

Turning to `CCNC(=O)[C@@H]1CCCN1C(=O)[C@H](CCCN=C(N)N)NC(=O)[C@H](CC(C)C)NC(=O)CNC(=O)[C@H](Cc1ccc(O)cc1)NC(=O)[C@H](CO)NC(=O)[C@H](Cc1c[nH]c2ccccc12)NC(=O)[C@H](Cc1cnc[nH]1)NC(=O)[C@@H]1CCC(=O)N1` ([pGlu]HWSYGLRP-NHEt), the Potency result in assay [1] and in assay [3] was “inactive” in each case.

With `CC(C)(C)C(=O)c1ccccc1`, the Potency entry in assay [1], in assay [3] and in assay [4] was “inactive” each time.

As for `CC/C=C\CCOC(C)OCC` (stereo unspecified), the Potency entry in assay [1], in assay [3] and in assay [4] was “inactive” each time.

For `C[C@H]1[C@H](NC(=O)/C(=N/OC(C)(C)C(=O)O)c2csc(N)n2)C(=O)N1S(=O)(=O)O` (stereo in doubt), the Potency result in assay [1], in assay [3] and in assay [4] was “inactive” in each case.

For the molecule `CC(C)=CCC/C(C)=C/C#N`, the Potency entry in assay [1], in assay [3] and in assay [4] was “inactive” each time.

In the case of `CCCCOCCOC(=O)CCCCCCCCC(=O)OCCOCCCC`, the Potency in assay [1] was 35.6 µM (active). For the same molecule, the Potency entry in assay [3] and in assay [4] was “inactive” in each case.

Turning to `Cc1ccnc(NS(=O)(=O)c2ccc(N)cc2)n1`, the Potency entry in assay [1], in assay [3] and in assay [4] was “inactive” throughout.

Turning to `N[C@@H](CCC(=O)O)C(=O)O`, the Potency in assay [2] is 39.9 µM (active). The Potency entry in assay [3] and in assay [4] was “inactive” each time.

Consider `O=C(O)Cc1csc(-c2ccc(Cl)cc2)n1`, for which the Potency result in assay [1], in assay [3] and in assay [4] was “inactive” each time.
